The entries come from a sample that favours hits as a whole.
Pf Dd2 growth: qHTS Primary assay for Inhibitors of Plasmodium falciparum Dd2 growth in vitro | AID 1347417, 2020 | Potency, µM (series often up to 28.9 µM), usual class: inhibitors | 4.3% of 120,000 active | P. falciparum Dd2 growth, SYBR Green, 72 h; active means well fitted inhibition curve with a large enough effect; further: nearly all actives have a fitted effect of over 65% in size
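Infected erythrocytes (Dd2, 0.3% parasitemia, 2.5% hematocrit final) are added to compound in RPMI-1640/Albumax II medium, grown 72 h at 37C in low oxygen, then lysed with saponin/Triton-X containing SYBR Green and read by fluorescence.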
A number is an active result; [ ] = another dose, or the depositor's remark.

What do the screens show for `COc1ccccc1N1CCN([C@@H]2[C@H](O)[C@H](CO)O[C@@H]2CNC(=O)c2ccccc2)CC1`?
Pf Dd2 growth: inactive

Results for COC1C(=O)N(c2cccc(F)c2)C12CCN(S(=O)(=O)c1ccccc1C)CC2 (stereo unspecified) ?
Pf Dd2 growth: 13µM

Results for Cn1nc(C(=O)NCC(=O)N2CCCCCCNC(=O)CC2c2ccccc2)c2ccccc21 (stereo unspecified) ?
Pf Dd2 growth: 0.63µM

What do the screens show for `Cc1ccc(C(=O)N2CCC(n3cc(-c4nc(C)no4)nn3)C2)cc1` (stereo unspecified)?
Pf Dd2 growth: inactive

Results for Cc1nn(-c2ccc(C(F)(F)F)cc2)c(C)c1[C@@H]1C=C[C@@H](NS(=O)(=O)c2ccccc2)C1 ?
Pf Dd2 growth: inactive

Results for COC(=O)[C@@H]1Cc2c([nH]c3ccccc23)[C@H]2C[C@@H](NCCNC(C)=O)C[C@@H](c3ccccc3F)N21 ?
Pf Dd2 growth: inactive

What do the screens show for `Cc1ccc(N2CCN(C(=O)C3CCCN(c4cnc5nccnc5c4)C3)CC2)cc1` (stereo unspecified)?
Pf Dd2 growth: inactive

What do the screens show for `O=C(NCc1ccccc1)N1CCCC(c2nc(CCOc3ccc(F)cc3)no2)C1` (stereo unspecified)?
Pf Dd2 growth: inactive

What do the screens show for `CC(C)CCN1CCC(O)(c2csc(CN3CC[C@@H](O)C3)n2)CC1`?
Pf Dd2 growth: inactive

How did CN1CC(=O)N(C2CCCNC2)Cc2c1ncnc2N1CCN(CC2CCCCC2)CC1 (stereo unspecified) do in these assays?
Pf Dd2 growth: inactive

What do the screens show for `CNC(=O)[C@@H](c1ccccc1F)N1CCC[C@H]1C(=O)NCc1ccncc1`?
Pf Dd2 growth: inactive

How did CC(=O)c1c(C)nn(CC(=O)NCc2c(C)ncc3c2CCNC3)c1C do in these assays?
Pf Dd2 growth: inactive

Results for Cc1ccc(N2C(=O)c3n[nH]c(C)c3C2c2ccc(C(C)C)cc2)cc1 (stereo unspecified) ?
Pf Dd2 growth: inactive

What do the screens show for `CC(C(=O)NCC1CC1)N1C(=O)COc2ccc(C(=O)COc3cccc(Cl)c3)cc21` (stereo unspecified)?
Pf Dd2 growth: inactive

How did O=[S+]([O-])(Nc1nncs1)c1ccc2c(c1)OCCN(Cc1cncc(F)c1)C2 do in these assays?
Pf Dd2 growth: inactive

What do the screens show for `COCCNC(=O)[C@@H](C)C1CC[C@@]2(C)CC[C@H](NC(=O)c3ccc(C#N)cc3)[C@@H](C)[C@@H]2[C@H]1O` (stereo partly specified)?
Pf Dd2 growth: inactive

What do the screens show for `CNC(=O)C1(N2CCC[C@H]2C(=O)NCCN(C)C)CCCCC1`?
Pf Dd2 growth: inactive

Results for O=C(Cn1c2ncccc2c(=O)n1-c1ccccc1)Nc1ccc(F)c(F)c1 ?
Pf Dd2 growth: inactive

Results for C=CCc1ccccc1OCCN(C)Cc1nc(C)ccc1O ?
Pf Dd2 growth: 8.91µM

How did Cc1ccc(C(=O)N2CCC(n3cc(-c4nc(C(C)C)no4)nn3)C2)cc1C (stereo unspecified) do in these assays?
Pf Dd2 growth: inactive

Results for COc1cccc(CC(=O)N2CCCn3nc(C)c(-c4ccccc4-c4ccccc4)c32)c1 ?
Pf Dd2 growth: 10µM

What do the screens show for `Cc1cc(C)c(NC(=O)COc2ccc3c(C)cc(=O)oc3c2)c(C)c1`?
Pf Dd2 growth: inactive

What do the screens show for `COc1cc(NC(=O)C2CCN(c3cnc4ccccc4n3)CC2)cc(OC)c1OC`?
Pf Dd2 growth: inactive

What do the screens show for `Cc1ccc(NC(=O)CC2Nc3ccccc3NC2=O)cc1C` (stereo unspecified)?
Pf Dd2 growth: inactive

How did Cc1ccc(C)c(CN2CCn3c(nn(Cc4ccccc4C)c3=O)C2=O)c1 do in these assays?
Pf Dd2 growth: inactive

Results for Cc1nn(-c2ccccc2)c(C)c1[C@@H]1C=C[C@@H](NCc2ccc(F)cc2)C1 ?
Pf Dd2 growth: 5µM

How did C[C@@H]1CCC[C@H](C)N1CC(=O)N1CCn2nc(Cc3ccccc3)cc2C1 do in these assays?
Pf Dd2 growth: 11µM

Results for COc1ccc(-n2nc(C3CCN(Cc4ccc(F)cc4)CC3)[nH]c2=O)cc1 ?
Pf Dd2 growth: inactive

What do the screens show for `Clc1ccccc1C1(c2ccnc(NCc3ccncc3)n2)CCNCC1`?
Pf Dd2 growth: inactive

What do the screens show for `COc1cccc(OC)c1CN1CC[C@@H]2CN(S(C)(=O)=O)[C@@H]2C1`?
Pf Dd2 growth: inactive

What do the screens show for `COc1ccc(C(=O)N[C@@H]2CCC[C@@H]2C(=O)N2CCCC2)cc1`?
Pf Dd2 growth: inactive

What do the screens show for `COc1ccccc1C(=O)N1CCn2c(nnc2-c2cccnc2)C1`?
Pf Dd2 growth: inactive

Results for O=c1cc(CN2CCCC(CCc3ccccc3C(F)(F)F)C2)[nH]c(=O)[nH]1 (stereo unspecified) ?
Pf Dd2 growth: inactive

How did Cc1ccc(Cn2c(C3CCN(C(=O)c4cccc(C)c4)CC3)n[nH]c2=O)cc1 do in these assays?
Pf Dd2 growth: inactive

Results for O=C1NC(=NC2CCCC2)C2(CCN([S+](=O)([O-])c3cccc(C(F)(F)F)c3)C2)N1c1cc(F)cc(F)c1 (stereo unspecified) ?
Pf Dd2 growth: inactive

How did O=C1Nc2ccccc2OCC12CCN([S+](=O)([O-])c1ccccc1)CC2 do in these assays?
Pf Dd2 growth: inactive

How did CC(CN1CC2(CCN(C(=O)c3ccc(=O)n(C)n3)CC2)OC1=O)c1ccccc1 (stereo unspecified) do in these assays?
Pf Dd2 growth: inactive

What do the screens show for `C[C@@H](N)C(=O)N1CCC(n2nccc2NC(=O)Nc2ccccc2Cl)CC1`?
Pf Dd2 growth: inactive

What do the screens show for `COCCN1CCCCC(CC(=O)Nc2ccc(C)c(F)c2)C1=O` (stereo unspecified)?
Pf Dd2 growth: inactive

How did CC(NC(=O)c1ccc(Cn2c(SCc3ccccc3)nc3cccnc32)cc1)c1ccccc1 (stereo unspecified) do in these assays?
Pf Dd2 growth: inactive

Results for CCN1CC(C(=O)N2CCN(CCOc3ccccc3)CC2)CC1=O (stereo unspecified) ?
Pf Dd2 growth: inactive

What do the screens show for `O=C(NCC1Cn2cccc2CN1Cc1ccccc1)c1cncc(Br)c1` (stereo unspecified)?
Pf Dd2 growth: 10µM

How did Cc1n[nH]c(C)c1C(N)C(=O)N1CCC(c2nnc3n2CCCCC3)CC1 (stereo unspecified) do in these assays?
Pf Dd2 growth: inactive

Results for Cc1ccsc1C(=O)N1CCC(n2cc(-c3nc(-c4ccccc4)no3)nn2)CC1 ?
Pf Dd2 growth: inactive

Results for COc1ccc(-c2cc(CNc3ncncn3)no2)cc1 ?
Pf Dd2 growth: inactive

How did CCS(=O)(=O)Nc1ccc(C2(C(=O)NCc3ccccc3)CCCCC2)cc1 do in these assays?
Pf Dd2 growth: inactive

How did O=C(CC1CCCCC1)N1CCN(c2cc(-c3ccccc3)[nH]n2)CC1 do in these assays?
Pf Dd2 growth: inactive

Results for CC(=O)NCCCC(=O)N1CCOC2(CCN(C(=O)c3c(C)noc3C)CC2)C1 ?
Pf Dd2 growth: inactive

Results for O=c1[nH]cccc1-c1nccc(C2(c3ccccc3Cl)CCNCC2)n1 ?
Pf Dd2 growth: inactive

Results for CCN(CC)CCCNC(=O)Cc1csc2nc(-c3ccc(Cl)cc3)cn12 ?
Pf Dd2 growth: 8.9µM

What do the screens show for `CCN(CC)Cc1cnc2c(C(=O)NCCc3cccs3)cnn2c1`?
Pf Dd2 growth: inactive

What do the screens show for `Cc1ccc(NC(=O)C2CCCN(c3nnc(C)c4c(C)n(-c5ccccc5)nc34)C2)cc1Cl` (stereo unspecified)?
Pf Dd2 growth: inactive

Results for COc1ccc(NC(=O)CC2CCCN(c3cnn(CC4CC4)c(=O)c3)C2)cc1 (stereo unspecified) ?
Pf Dd2 growth: inactive

What do the screens show for `Oc1ccccc1Nc1nc(-c2ccccc2)c2cc(Cl)ccc2n1`?
Pf Dd2 growth: 5.01µM

How did COc1cc(OC)cc(-c2onc(C)c2C(=O)NCc2ccc(F)c(F)c2)c1 do in these assays?
Pf Dd2 growth: inactive

How did O=C(N1CCCC1)N1CCn2c(nnc2C2CCCN2)C1 (stereo unspecified) do in these assays?
Pf Dd2 growth: inactive

Results for Cc1ccc(C(=O)NC2CCN(c3cn[nH]c(=O)c3)CC2)cc1F ?
Pf Dd2 growth: inactive

What do the screens show for `Cc1ccc(CNC(=O)c2ccc3c(c2)N(Cc2ccccc2)C(=O)c2ccccc2S3(=O)=O)cc1`?
Pf Dd2 growth: inactive
